Screens: PubChem BioAssay, National Center for Advancing Translational Sciences (NCATS)
A selection: hits, their analogues and other compounds. The true share with any hit is near 14%.
LmPK inh: inhibitors of Leishmania mexicana pyruvate kinase; purified LmPK, Kinase-Glo ATP luminescence, 1 h; Potency, µM (titrated, usually from 57.5 µM), for the others: top-dose activity change, negative = inhibition, hits mostly inhibitors; 290,000 compounds, 0.37% hits; Q27686; further: potency means the concentration at half of the fitted maximal effect; on the % scale 0 is the no-effect control and ±100 the full control effect
Target sequence (Q27686 whole entry, looked up): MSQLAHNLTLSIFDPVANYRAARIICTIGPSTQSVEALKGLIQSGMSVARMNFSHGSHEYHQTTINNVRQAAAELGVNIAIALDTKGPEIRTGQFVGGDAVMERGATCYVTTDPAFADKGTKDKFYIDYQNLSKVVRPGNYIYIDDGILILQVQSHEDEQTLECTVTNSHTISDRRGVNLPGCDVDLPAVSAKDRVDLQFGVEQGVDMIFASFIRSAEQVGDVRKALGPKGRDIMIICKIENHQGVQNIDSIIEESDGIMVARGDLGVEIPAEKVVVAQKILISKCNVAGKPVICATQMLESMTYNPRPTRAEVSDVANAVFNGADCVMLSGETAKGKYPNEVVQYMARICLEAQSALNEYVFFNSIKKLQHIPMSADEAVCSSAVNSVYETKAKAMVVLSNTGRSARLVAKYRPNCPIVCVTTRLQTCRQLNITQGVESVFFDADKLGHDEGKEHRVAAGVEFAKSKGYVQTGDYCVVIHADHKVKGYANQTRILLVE
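Purified LmPK (0.1 nM) with 0.5 mM PEP and 0.1 mM ADP in imidazole buffer pH 7.2 with MgCl2/KCl, 1 h at room temperature. ATP formed was read by luciferase luminescence and normalized to no-enzyme and uninhibited controls.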
Giardia FBPA inh: blocks Giardia fructose-bisphosphate aldolase activity | A8B2U2 | purified Giardia FBPA | Potency, µM (titrated, usually from 59.6 µM), for the others: at the highest dose activity, negative = inhibition, most hits filed as inhibitors | 290,000 compounds, 0.71% hits | AID 2451; further: potency means the concentration at half of the fitted maximal effect; on the % scale 0 is the no-effect control and ±100 the full control effect; nearly all actives have a fitted effect of over 55% in size
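Giardia FBPA (40 nM reagent) was preincubated 10 min at RT with compound (up to 57.5 uM final), then substrate plus GAPDH/TPI/NAD/arsenate coupling system with diaphorase/resazurin was added; resorufin fluorescence (525/598 nm) was read after 20 min.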
Shiga inhibitor: inhibitors of Shiga toxin in Vero cells | Vero cells, Shiga toxin protein synthesis inhibition reporter | inhibition, % at 38.7 µM | 290,000 compounds, 9.2% hits; in the data active means inhibition mostly above about 28%, no sharp cut-off; inactive means mostly below about 43%; further: 0% is about no effect
NS1 function inh: blocks influenza NS1 protein function; Potency, µM (titrated, usually from 46.1 µM), without a hit: at the top dose activity, positive = more growth; 270,000 compounds, 0.4% hits; calls by dose curve; further: potency means the concentration at half of the fitted maximal effect; actives are rising curves; nearly all actives have a fitted effect of over 50% in size
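OD600 was taken as the measure of yeast growth restored by compound in an NS1-expressing S. cerevisiae strain. Cells had been washed out of glucose medium and diluted 1:100 into galactose -URA medium, pH 6.0.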
CHX counter: affects cycloheximide protein synthesis inhibition readout, counter-screen. cell reporter, cycloheximide protein synthesis inhibition counterscreen. max response, %. AID 2314. 300,000 compounds, 12% hits; in the data active means max response mostly above about 13%, no sharp cut-off; inactive means mostly below about 14%; further: read at 38.3 µM for the half of the compounds with a filed dose; 0% is about no effect
The depositor's hits bear a star; u = inconclusive; x = no result given; [ ] = remark or other dose. Unless noted, the call rests on the fitted dose curve; in most records, active means well fitted curve in the direction sought with a large enough effect; inconclusive means small, poorly fitted or top-dose-only effect, or another doubt; inactive means no such curve, though single readings can be large; an effect the other way counts as inactive or inconclusive.

SMILES	LmPK inh	Giardia FBPA inh	Shiga inhibitor	NS1 function inh	CHX counter
Cc1ccc(NC(=O)c2cnccn2)cc1C	-3%	1%	x	-8%	34*
Cc1ccc(C)c(NC(=S)NNC(=O)c2csc3c2CCCC3)c1	3%	6%	-18	-6%	0
COc1ccc2c(c1)cc(C(=O)N[C@@H](Cc1ccccc1)C(=O)O)n2C	-2%	8%	5	-1%	-2
Cc1ccc(/C=N/NC(=O)c2csc3c2CCCC3)cc1	-3%	-4%	101*	-12%	27*
CC(=O)Nc1ccc2oc(-c3ccccc3)nc2c1	-3%	-2%	93*	x	41*
CC1CCCCN1CCNC(=O)CN1C(=O)CSc2ccc(S(=O)(=O)N3CCCCC3)cc21 (centres undefined)	-21%	x	-6	1%	-9
NC(=O)c1c(NC(=O)c2c(F)cccc2F)sc2c1CCN(Cc1ccccc1)C2	5%	u	19*	-38%	8.3*
COc1ccc(OC)c(Nc2ncnc3sccc23)c1	-1%	-2%	19	4%	15*
O=C(O)Cc1ccc(NC(=O)c2ccc(NC(=O)C3CC3)cc2)cc1	-14%	-12%	-10	7%	-2
C=CCC1(CC=C)CCCN1C(=O)C1CCC(=O)N(CCc2ccccc2)C1 (centres undefined)	-6%	x	102*	-2%	77*
O=C(C1CCCCC1)N1CCCc2ccccc21	-3%	5%	31	-6%	22*
COc1cc(Oc2nc(C(F)(F)F)nc3ccccc23)ccc1C=O	1%	11%	-7	10%	1
COc1ccc(NC(=O)c2cc(-c3ccc(C)o3)nc3ccccc23)cc1OC	-22%	-25%	80*	7%	38*
CC(C)Oc1ccc(C(=O)N2CCN(C(=O)c3ccco3)CC2)cc1	-6%	x	-6	5%	1
CC(C)N(C(=O)NC(=O)Nc1ccccn1)S(C)(=O)=O	-6%	1%	-7	4%	6
CN(C)/C=N/C(=S)Nc1ccccc1	-1%	-3%	88	9%	19*
CCCOC(=O)c1ccc(NC(=O)CCOc2ccccc2)cc1	1%	-4%	22	-66%	13*
O=C(Nc1c(Cl)ccc2nsnc12)c1ccc([N+](=O)[O-])o1	-1%	-10%	51*	-18%	41*
Cc1cc(C)c(S(=O)(=O)Nc2ccc(-c3cn4ccccc4n3)cc2)c(C)c1	-2%	-5%	15	14%	15
Cc1ccc([C@@H]2[C@@H]3C(=O)N(C)C(=O)[C@@H]3[C@]3(Cc4ccccc4)C(=O)N(Cc4ccccn4)CC(=O)N23)o1	-1%	4%	-3	5%	-3
CCC(CC)NC(=O)c1cccc(Oc2ccccc2)c1	3%	4%	31*	x	19
O=C(C1CCN(c2nc3ccc(Br)cc3s2)CC1)N1CCC2(CC1)OCCO2	2%	0%	59*	u	30*
CC(=O)Oc1ccc(C(=C2CCCCC2)c2ccc(OC(C)=O)cc2)cc1	x	0%	-5	x	-4
COc1ccc(CCNC(=O)C(NS(=O)(=O)c2cccc3nsnc23)C(C)C)cc1OC (centres undefined)	3%	x	-2	-3%	16
COc1ccc(NC(=O)c2ccccc2NC(=O)c2cccs2)cc1	7%	6%	15	1%	9
SMILES	LmPK inh	Giardia FBPA inh	Shiga inhibitor	NS1 function inh	CHX counter
CCCCC[C@H](O)/C=C/C=C\CCCCCCCC(=O)O	x	1%	x	x	x
Cc1cc(C(=O)NCc2ccccc2)no1	-14%	0%	61	-1%	-3
Cc1nc(-c2ccc(Cl)cc2)sc1C1(C)CC(c2cccc([N+](=O)[O-])c2)=NO1 (centres undefined)	1%	4%	17	-7%	18*
CCCCOc1cccc(-c2nnc(N)s2)c1	-2%	15%	17	-20%	25*
O=C(Nc1ccc(Cl)cn1)c1cc2ccccc2o1	-24%	-13%	105*	-36%	66*
COCCn1c(SCC(=O)NCc2ccc(F)cc2)nc2ccccc21	0%	-7%	-3	2%	-1
O=C(Nc1cccc(-c2cnc3ccccc3n2)c1)c1ccncc1	0%	-1%	36	0%	23*
Nc1nnc(-c2ccc(F)cc2)s1	1%	1%	11	-4%	11
C/C(CC(=O)Nc1ccc(C)c(Cl)c1)=N\NC(=O)c1cccc(O)c1	0%	-1%	56*	4%	57*
COCCn1nnnc1C(c1ccccc1OC)N1CCN(C(=O)c2ccco2)CC1 (centres undefined)	-5%	u	15	-3%	7
O=C(Nn1c(=O)[nH]c2ccsc2c1=O)c1ccccc1	6%	4%	33	0%	10
